Data: PubChem BioAssay AID2384 (Southern Research Specialized Biocontainment Screening …, 2010)
Out of some 2,300 compounds screened, about 1,100 (48%) were called active. No rule for the calls is given here. The set was probably picked from earlier hits. This is one part of the list. Entries with a potency or affinity are not part of this list.

assay: S. typhi counter-screen signal inhibition – fluorescence, 4 h, counter-screen for PhoP regulon inhibitor project, dose response (AID 2384); details: S. typhi GFP reporter counter-screen; series mostly up to 150 µM

Structure (SMILES) | inhibition
Cc1ccc(CCNC(=O)C2CCN(S(=O)(=O)N3CCCC3)CC2)cc1 | inactive
Cc1c(C)n(C)c2ccc(C(=O)NCCCN3CCCC3)cc12 | inactive
CC1CCN(c2nc3ccc(C(=O)NCCCN4CCCCC4)cc3s2)CC1 | inactive
COCC1CCCN(Cc2cn[nH]c2-c2cc3ccccc3o2)C1 (stereo not drawn) | inactive
O=C(c1ccc2c3c(cccc13)CC2)C1CCCN(Cc2ncc[nH]2)C1 (stereo not drawn) | inactive
O=c1cc(-c2ccc(Cl)cc2)[nH][nH]1 | inactive
COc1ccc2c(c1)c1nc(SCC(C)C)n(CCO)c(=O)c1n2C | inactive
O=C(CN(C(=O)CNS(=O)(=O)c1ccccc1)C1CCCC1)NCc1ccco1 | inactive
COc1ccc(C(=O)CSc2nnc(-c3cnccn3)n2Cc2ccco2)cc1 | inactive
CN(C)S(=O)(=O)c1cccc(NC(=O)c2cnccn2)c1 | inactive
CCn1c(CNC(=O)c2ccc(OC)cc2)nnc1SC | inactive
CC(=O)Nc1ccccc1-c1nc2ccc(C(=O)N3CCN(c4cc(C)ccc4C)CC3)cc2[nH]c1=O | inactive
COc1cccc(/C=N/NC(=O)CSCC(=O)Nc2ccccc2)c1O | inactive
COc1cccc(/C=N/NC(=O)CO/N=C(\C)c2cccs2)c1OC | inactive
C/C(=N\NC(=O)c1c(Br)c(C)nn1C)c1ccc(NC(=O)c2ccoc2C)cc1 | inactive
Cn1cc(C(=O)N/N=C/C(Br)=C/c2ccccc2)ccc1=O | inactive
COc1cccc(/C=N/NC(=O)C(=O)N2CCCC2)c1O | inactive
O=C(Nc1ccc2[nH]c(=S)sc2c1)Nc1ccccc1F | inactive
CC1=C([N+](=O)[O-])C(c2cccc(Br)c2)C2=C(N1)c1ccccc1C2=O (stereo not drawn) | inactive
Cn1nnnc1SCc1nnc(-c2ccccc2Br)o1 | inactive
Cc1c(C)c2ccc(OC(C)C(=O)N[C@@H](Cc3c[nH]c4ccccc34)C(=O)O)c(C)c2oc1=O (stereo partly drawn) | inactive
COc1ccc(-c2nnn(-c3ccc(Cl)cc3Cl)c2N)cc1 | inactive

Structure (SMILES) | inhibition
CC(=O)Oc1ccc(C(=O)Nc2ccc3c(c2)C(=O)N(CCC(=O)O)C3=O)cc1 | inactive
Cc1ccccc1-n1ncc2c([N+](=O)[O-])cc([N+](=O)[O-])cc21 | inactive
COc1cc(NS(=O)(=O)c2ccc(NC(=S)Nc3ccccc3)cc2)nc(OC)n1 | inactive
Cc1ccc(-n2[nH]c(C)c(C=NCc3ccncc3)c2=O)cc1 | inactive
Cc1[nH]n(-c2ccccc2)c(=O)c1C(c1cccc([N+](=O)[O-])c1O)c1c(C)[nH]n(-c2ccccc2)c1=O | inactive
COc1ccc(CCNC(=O)CSc2ccc(-c3ccncc3)nn2)cc1 | inactive
O=C(CCN1CCC(c2ccccc2)C1)c1ccc2c(c1)OCCO2 (stereo not drawn) | inactive
O=C(Nc1ccc2c(c1)OCCO2)C(=S)NCc1ccccc1 | inactive
Cc1ccc(N(C(=O)c2sc(C)nc2C)C(C(=O)NCc2ccco2)c2ccccc2)cc1 (stereo not drawn) | inactive
COc1ccc(C2=NN3C(=O)c4c(ccc(OC)c4OC)C3C2)cc1 (stereo not drawn) | inactive
O=[N+]([O-])c1cccnc1S(=O)(=O)c1ccccc1 | inactive
O=c1ccnc(Sc2ncccc2[N+](=O)[O-])[nH]1 | inactive
CC(=O)NS(=O)(=O)c1ccc(Nc2ccc([N+](=O)[O-])c3nonc23)cc1 | inactive
COc1ccc(CCN(C(=O)C(F)(F)F)C(C(=O)NC2CCCC2)c2cccs2)cc1 (stereo not drawn) | inactive
CCCCNC(=O)NS(=O)(=O)c1ccc(C(=O)OC)o1 | inactive
CC(C)OC(=O)c1cccc(C(=O)Oc2ccc(Br)cc2)n1 | inactive
Nc1ccc(S(=O)(=O)Nc2ccc(Cl)nn2)cc1 | inactive
CN1CCN(C2=Cc3cc(Cl)ccc3Sc3cc(F)ccc32)CC1 | inactive
CN1CCN(c2ccc(C(=O)c3cn(-c4ccc(F)c(Cl)c4)nn3)cc2)CC1 | inactive
CCc1nnc(NS(=O)(=O)c2ccc(N=Cc3c(C)[nH]n(-c4ccc(C)cc4)c3=O)cc2)s1 | inactive
COC(=O)C1=C(C)N(C2CCCC2)C(=O)C1(NC(C)=O)C(F)(F)F (stereo not drawn) | inactive
O=C(CN(Cc1ccco1)C(=O)CNS(=O)(=O)c1ccc(Cl)cc1)NCc1ccc(F)cc1 | inactive

Structure (SMILES) | inhibition
CN(C)CCN1C(=O)C(O)=C(C(=O)c2cc3ccccc3o2)C1c1ccccn1 (stereo not drawn) | inactive
CC(=O)c1ccc(OC(=O)c2cc3ccccc3oc2=O)cc1 | inactive
O=C(O)c1ccc(S(=O)(=O)NC2CC2)cc1 | inactive
Cc1cccc(OCc2nnc(SCC(=O)N3CCCC3)n2C)c1 | inactive
CCCCOc1ccc(-c2nnn(CC(=O)Nc3ncc(CC(=O)OCC)s3)n2)cc1 | inactive
Cc1ccc(OCCCCn2c(CO)nc3ccccc32)cc1 | inactive
Cc1ccc2nc(/C(C#N)=C\c3ccc(N4CCCCC4)c([N+](=O)[O-])c3)[nH]c2c1 | 17.9% [at 9.38 µM] (inactive)
CCCCc1cc(=O)oc2cc(C)cc(OCC(=O)NCC3CCC(C(=O)O)CC3)c12 (stereo not drawn) | inactive
Cc1cccc(N2C(=O)CS/C2=N\NC(=O)c2ccc(Br)cc2)c1C | inactive
Cc1c(C(=O)O)sc(=S)n1-c1ccc(Cl)cc1 | inactive
O=C1c2ccc3c4c(ccc(c24)C(=O)N1c1cccc(O)c1)C(=O)N(c1cccc(O)c1)C3=O | inactive
Cc1ccc(/C=C2\SC(=S)N(c3cccnc3)C2=O)o1 | inactive
CC(=O)NCc1ccc(C(=O)CSc2nnc(-c3ccncc3)n2Cc2ccccc2)o1 | inactive
COc1ccc(S(=O)(=O)N[C@H](C(=O)N2CC[C@@]3(O)CCCC[C@H]3C2)c2ccccc2)cc1 | inactive
COc1ccc(OC)c(S(=O)(=O)N2CCC(C(=O)NCCc3ccc(OC)c(OC)c3)CC2)c1 | inactive
COc1ccc(OC)c(NC(=O)CCNS(=O)(=O)c2ccc3c(c2)c(=O)n(C)c(=O)n3C)c1 | inactive
O=C(CCCOc1ccc(Cl)cc1Cl)NNC(=O)C1CCC1 | inactive
Clc1ccc(OCc2nn3c(C4CCCCC4)nnc3s2)c(Cl)c1 | inactive
CC(C)OC(=O)Cn1c(=O)sc2ccccc21 | inactive
CC/C(=N\Nc1ccnc2cc(Cl)ccc12)c1ccc(O)cc1 | inactive
Cc1ccc(NC(=O)CS(=O)CC(=O)Nc2ccccc2-c2ccc(C)o2)cc1 (stereo not drawn) | inactive
Cc1ccc(NC(=O)Cc2ccc(F)cc2)cc1 | inactive

Structure (SMILES) | inhibition
CC1CCN(CC(CS(=O)(=O)c2ccc([N+](=O)[O-])cc2)N2CCC(C)CC2)CC1 (stereo not drawn) | inactive
CC1CC(C)CN(S(=O)(=O)c2cccc3cccnc23)C1 (stereo not drawn) | inactive
C=CCN(c1ccccc1)S(=O)(=O)c1cccc2cccnc12 | inactive
Cc1cc(C(=O)OCC(=O)Nc2cccc(S(=O)(=O)N3CCOCC3)c2)c(C)o1 | inactive
Cc1nc(N=Nc2ccc(O)cc2)n[nH]1 | inactive
Cc1cccc(-n2ccnc2CN2CCN(C3CCCC3)C(CCO)C2)c1 (stereo not drawn) | inactive
O=C1c2[nH]nc(-c3ccccc3O)c2C(c2ccc(F)cc2)N1CC1CCCO1 (stereo not drawn) | inactive
COc1ccccc1-c1cc2nc(C)c(CCC(=O)NC(C)CCc3ccco3)c(C)n2n1 (stereo not drawn) | inactive
O=C(NCCCn1ccnc1)c1cc2c(ccc3ccccc32)o1 | inactive
O=C(/C=C/c1ccc(Cl)cc1)NCCCn1ccnc1 | inactive
CC(=O)CC1OC(=O)C(Br)=C1NCc1ccccc1 (stereo not drawn) | inactive
Cc1ccc(-n2c(Cc3noc4ccccc34)n[nH]c2=S)cc1 | inactive
CCn1c(-c2ccncc2)n[nH]c1=S | inactive
O=C(OCCCN1C(=O)c2ccccc2C1=O)c1ccco1 | inactive
OCC[C@H]1C[C@H](O)[C@@H](O)[C@@]2(Cc3ccccc3CO2)O1 | inactive
Cc1ccc(N(CC(=O)Nc2c(C)n(C)n(-c3ccccc3)c2=O)S(C)(=O)=O)cc1C | inactive
Cc1nc2ccccc2nc1N/N=C/c1ccc(O)cc1O | inactive
Oc1ccc(C=NC2CCCCC2)c(O)c1 | inactive
CCN(CCCNC(=O)c1cn(CC)c2ccc(S(=O)(=O)N(C)C)cc2c1=O)c1cccc(C)c1 | inactive
Clc1ccc(CONc2ncnc3nonc23)c(Cl)c1 | inactive
COc1ccc(OC)c(C2=NO[C@@H]3C(=O)N(c4cc(Cl)ccc4OC)C(=O)[C@H]23)c1 | inactive
CC(C)(C)CC(=O)Nc1nnc(SCC(=O)N2CCCCC2)s1 | inactive

Structure (SMILES) | inhibition
Cc1cc(C)c(S(=O)(=O)Nc2ccccc2C(=O)OCC(=O)NCc2ccccc2)c(C)c1 | inactive
CC1Cc2ccccc2N1S(=O)(=O)c1cccc(C(=O)N2CC(=O)Nc3ccccc32)c1 (stereo not drawn) | inactive
O=[N+]([O-])c1ccc(-c2cnc(NO)nc2)cc1 | inactive
Cn1c(-c2ccc(Cl)cc2)cnc1N | inactive
CCC(O)CNc1nc(SC)nc2sc3c(c12)CCN(C)C3 (stereo not drawn) | inactive
c1ccc(CSc2ccc(-c3cccs3)nn2)nc1 | inactive
COc1ccc(C(=O)C[n+]2cc(Br)cc3ccccc32)cc1[N+](=O)[O-] | inactive
c1ccc2c(Nc3nnc(-c4ccncc4)s3)cccc2c1 | inactive
CC(/C=C\c1cccnc1)=C/C(=O)O | inactive
O=C(N/N=C/c1cccnc1)c1ccc(F)cc1 | inactive
Clc1ccc(N/N=C/c2cccs2)nn1 | inactive
CSc1nnc(-c2cccc(NC(=S)NN)c2)o1 | inactive
Cc1ccc2cc(CN(Cc3ccc(F)cc3)Cc3nnnn3C3CCCC3)c(=O)[nH]c2c1 | inactive
Nc1ccc(S(=O)(=O)c2ccc(N)cc2)cc1 | inactive
Cc1ccc(NC(=S)NCc2cccnc2)cc1 | inactive
CCc1nnc(NC(=O)c2ccc(S(C)(=O)=O)cc2)s1 | inactive
O=C(O)c1cnn2c1NC(c1cccs1)CC2C(F)(F)F (stereo not drawn) | inactive
CCCn1c(SCc2ccc(Cl)cc2)nc2c1c(=O)[nH]c(=O)n2C | inactive
NS(=O)(=O)c1ccc(CCNC(=O)C(=O)C2C(=O)Nc3ccccc32)cc1 (stereo not drawn) | inactive
NS(=O)(=O)c1ccc(CCNS(=O)(=O)c2cccc(C(=O)O)c2)cc1 | inactive
